Experimental data from PubChem BioAssay (NCI).
About 83,000 compounds went through this panel and 20% of them were active in at least one assay; those are over-represented in the sample as a whole.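 Method: cells in 96-well plates; compound added at one concentration; 48 h incubation; percent growth measured; values under 10 scored active.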 Active and inactive are the calls of the source.

These compounds were tested on A498 renal (assay: NCI-60 one-dose screen, 48 h (100 = growth as untreated, 0 = no growth, -100 = all killed)). Details: 10 µM unless noted.

`COc1ccc(C(O)c2cc3c(N)c(C(=O)Nc4cccc(OC)c4)sc3nc2C)cc1` (stereo unspecified) was tested. Which growth did it give?
Its growth is -17% (active).

`CCN(CC)S(=O)(=O)c1cccc([N+](=O)[O-])c1` was tested. Which growth did it give?
The growth was 73.2% (inactive).

How did the growth turn out when `CCOC(=O)C1CC(=O)c2cc(OC)c(OC)cc2C1` (stereo unspecified) was run?
Its growth is 129% (inactive).

Which growth does the source give for `c1ccc(CCSc2ncnc3nc[nH]c23)cc1` here?
Its growth is 86.3% (inactive).

For `O=S(=O)(NCCCNc1nccc(-c2c(-c3ccccc3)nc3occn23)n1)c1ccc(Cl)cc1`, which growth is on record?
Its growth is 83.1% (inactive).

How did the growth turn out when `Cc1nc2sc(C(=O)Nc3ccccc3)c(N)c2cc1C(=O)c1ccc(C(F)(F)F)cc1` was run?
Its growth is 5.8% (active).

`Nc1ncc(C#Cc2cncc(NC(=O)c3cccc(C(F)(F)F)c3)c2)c2cccnc12` was tested. Which growth did it give?
The growth was 62.8% (inactive).

How did the growth turn out when `CCCCCCCCCCCCCCCC(=O)OC[C@@]1(O)C[C@@]23CC[C@@H]4C(C)(C)CCC[C@@]4(C)[C@@H]2CC[C@H]1C3` was run?
The growth was 97.7% (inactive).

With `CC1(C)CN(c2cnc(C(=O)Nc3cc(F)cc4cccnc34)cn2)CCN1` as the compound, how does the growth read?
Its growth is 74.3% (inactive).

How did the growth turn out when `O=S(=O)(NCCCNc1nccc(-c2c(-c3ccc(F)c(O)c3)nc3sccn23)n1)c1ccc(F)cc1` was run?
Its growth is -10.9% (active).

With `CC1(C)CN(Cc2ccccc2)CCN1Cc1ccccc1` as the compound, how does the growth read?
The growth was 85.8% (inactive).

Which growth does the source give for `COc1ccc(Cn2nc(-c3ccccc3)c3c2CCc2cnoc2-3)cc1` here?
Its growth is 58.7% (inactive).

`O=C(Nc1ccc2ncnc(Nc3ccc(Oc4cccc(F)c4)c(Cl)c3)c2c1)c1ccc(CN2CCOCC2)cc1` was tested. Which growth did it give?
Its growth is 53.9% (inactive).

For `O=C1/C(=C/c2ccc(O)cc2)COc2ccc(-c3ccccc3)cc21`, which growth is on record?
Its growth is 100% (inactive).

For `CCCCc1ccc(Nc2nnc(SCC(=O)NC(=O)NCC)s2)cc1`, which growth is on record?
Its growth is 96.6% (inactive).

Which growth does the source give for `Fc1ccccc1CSc1ncnc2nc[nH]c12` here?
Its growth is 112% (inactive).

Which growth does the source give for `COc1ccc(-c2cnnc3c(-c4cccc(C(F)(F)F)c4)cnn23)cc1` here?
The growth was 78.6% (inactive).

`CC(=O)Nc1ccc(C(=O)Nc2cc(-c3ccccc3)ccc2N)cc1` was tested. Which growth did it give?
The growth was 83.9% (inactive).

With `Cc1ccc(C2CC(c3cccc(Nc4ccncc4)c3)=NN2c2ccc(Cl)cc2)cc1` (stereo unspecified) as the compound, how does the growth read?
The growth was -93.8% (active).

For `CC(C)[N+](C)(CCOC(COc1ccccc1)COc1ccccc1)C(C)C`, which growth is on record?
Its growth is 60% (inactive).

How did the growth turn out when `FC(F)(F)c1cccc(Oc2ccc(Nc3ncnc4ccc(OCCCN5CCOCC5)cc34)cc2Cl)c1` was run?
The growth was 63.1% (inactive).

Which growth does the source give for `COc1ccc(/C=C2\COc3ccc(-c4ccccc4)cc3C2=O)cc1O` here?
Its growth is 55.6% (inactive).

For `Cc1ccccc1-c1cc(Cc2ccc(F)cc2)c(=O)[nH]n1`, which growth is on record?
The growth was 117% (inactive).

`CC(=O)N1N=C(c2cccc(Nc3ccncc3)c2)CC1c1ccccc1` (stereo unspecified) was tested. Which growth did it give?
The growth was 70% (inactive).

For `COc1cccc(/C=C2\COc3ccc(-c4ccccc4)cc3C2=O)c1`, which growth is on record?
Its growth is 45.6% (inactive).

With `O=C1NC(=S)NC(=O)C1=Cc1cccc(C=C2C(=O)NC(=S)NC2=O)c1` as the compound, how does the growth read?
Its growth is 93.1% (inactive).

Which growth does the source give for `Cc1ccc(/C=C/C(=O)c2ccc(N)cc2)c(C)c1` here?
Its growth is 97.3% (inactive).

For `FC(F)(F)Oc1cccc(-c2cc(NCCCCCCNc3cc(-c4cccc(OC(F)(F)F)c4)nc4ccc(N5CCCC5)cc34)c3cc(N4CCCC4)ccc3n2)c1`, which growth is on record?
The growth was 21.8% (inactive).

For `CS(=O)(=O)c1ccc(-c2cc3c(oc2=O)-c2ccccc2OC3O)cc1` (stereo unspecified), which growth is on record?
The growth was 87.7% (inactive).

`O=C1c2cccnc2C(=O)c2nc3cc(N4CCN(C5CC5)CC4)ccc3nc21` was tested. Which growth did it give?
The growth was -88.1% (active).

Which growth does the source give for `CN1CCN(CCCOc2ccc3ncnc(Nc4ccc(Oc5cccc(C(F)(F)F)c5)c(Cl)c4)c3c2)CC1` here?
Its growth is 63.1% (inactive).

Which growth does the source give for `COc1cc(/C=N/NC(=O)c2ccccc2Nc2cccc(C(F)(F)F)c2)ccc1O` here?
The growth was 76.9% (inactive).

How did the growth turn out when `COc1ccc(/C=C/C(=O)c2ccc(Nc3ncnc4ccccc34)cc2)cc1OC` was run?
Its growth is 77.6% (inactive).

With `COc1cc(C2CC(c3cccc(Nc4ccncc4)c3)=NN2c2ccccc2)cc(OC)c1OC` (stereo unspecified) as the compound, how does the growth read?
The growth was 74.9% (inactive).

`COc1cccc(CCC(=O)c2cc3c(N)c(C(=O)Nc4cccc(Cl)c4C)sc3nc2C)c1` was tested. Which growth did it give?
The growth was -6.77% (active).

How did the growth turn out when `COc1ccc(-c2nc(N/N=C/c3ccco3)nc(N3CCOCC3)c2C#N)cc1` was run?
Its growth is 6.67% (active).

`COc1ccc(C(=O)c2cc3c(N)c(C(=O)Nc4cccc5ccccc45)sc3nc2C)cc1` was tested. Which growth did it give?
Its growth is -7.9% (active).

For `C#CCn1cc(C=C2C(=O)NC(=S)NC2=O)c2cc(Cl)ccc21`, which growth is on record?
The growth was -1.83% (active).

These compounds were tested on CCRF-CEM leukemia in the same assay as above. Details: 10 µM unless noted.

Which growth does the source give for `COc1ccc(C(O)c2cc3c(N)c(C(=O)Nc4cccc(OC)c4)sc3nc2C)cc1` (stereo unspecified) here?
The growth was 7.53% (active).

With `CCN(CC)S(=O)(=O)c1cccc([N+](=O)[O-])c1` as the compound, how does the growth read?
Its growth is 102% (inactive).

`CCOC(=O)C1CC(=O)c2cc(OC)c(OC)cc2C1` (stereo unspecified) was tested. Which growth did it give?
Its growth is 84.6% (inactive).

How did the growth turn out when `c1ccc(CCSc2ncnc3nc[nH]c23)cc1` was run?
The growth was 92.6% (inactive).

`O=S(=O)(NCCCNc1nccc(-c2c(-c3ccccc3)nc3occn23)n1)c1ccc(Cl)cc1` was tested. Which growth did it give?
The growth was 75.5% (inactive).

How did the growth turn out when `Cc1nc2sc(C(=O)Nc3ccccc3)c(N)c2cc1C(=O)c1ccc(C(F)(F)F)cc1` was run?
The growth was 102% (inactive).

`Nc1ncc(C#Cc2cncc(NC(=O)c3cccc(C(F)(F)F)c3)c2)c2cccnc12` was tested. Which growth did it give?
Its growth is 48.5% (inactive).

Which growth does the source give for `CCCCCCCCCCCCCCCC(=O)OC[C@@]1(O)C[C@@]23CC[C@@H]4C(C)(C)CCC[C@@]4(C)[C@@H]2CC[C@H]1C3` here?
Its growth is 43.2% (inactive).

For `CC1(C)CN(c2cnc(C(=O)Nc3cc(F)cc4cccnc34)cn2)CCN1`, which growth is on record?
Its growth is 44.5% (inactive).

How did the growth turn out when `O=S(=O)(NCCCNc1nccc(-c2c(-c3ccc(F)c(O)c3)nc3sccn23)n1)c1ccc(F)cc1` was run?
The growth was -13.2% (active).

For `CC1(C)CN(Cc2ccccc2)CCN1Cc1ccccc1`, which growth is on record?
The growth was 90.9% (inactive).

With `COc1ccc(Cn2nc(-c3ccccc3)c3c2CCc2cnoc2-3)cc1` as the compound, how does the growth read?
Its growth is 67.8% (inactive).

For `O=C(Nc1ccc2ncnc(Nc3ccc(Oc4cccc(F)c4)c(Cl)c3)c2c1)c1ccc(CN2CCOCC2)cc1`, which growth is on record?
Its growth is 2.89% (active).

`O=C1/C(=C/c2ccc(O)cc2)COc2ccc(-c3ccccc3)cc21` was tested. Which growth did it give?
The growth was -25.2% (active).

With `CCCCc1ccc(Nc2nnc(SCC(=O)NC(=O)NCC)s2)cc1` as the compound, how does the growth read?
Its growth is 78.8% (inactive).

Which growth does the source give for `Fc1ccccc1CSc1ncnc2nc[nH]c12` here?
The growth was 117% (inactive).

With `COc1ccc(-c2cnnc3c(-c4cccc(C(F)(F)F)c4)cnn23)cc1` as the compound, how does the growth read?
Its growth is 61.2% (inactive).

For `CC(=O)Nc1ccc(C(=O)Nc2cc(-c3ccccc3)ccc2N)cc1`, which growth is on record?
Its growth is 80.1% (inactive).

With `Cc1ccc(C2CC(c3cccc(Nc4ccncc4)c3)=NN2c2ccc(Cl)cc2)cc1` (stereo unspecified) as the compound, how does the growth read?
The growth was -30.8% (active).

For `CC(C)[N+](C)(CCOC(COc1ccccc1)COc1ccccc1)C(C)C`, which growth is on record?
The growth was 87.7% (inactive).

Which growth does the source give for `FC(F)(F)c1cccc(Oc2ccc(Nc3ncnc4ccc(OCCCN5CCOCC5)cc34)cc2Cl)c1` here?
The growth was -16.4% (active).

How did the growth turn out when `COc1ccc(/C=C2\COc3ccc(-c4ccccc4)cc3C2=O)cc1O` was run?
Its growth is -30.6% (active).

For `Cc1ccccc1-c1cc(Cc2ccc(F)cc2)c(=O)[nH]n1`, which growth is on record?
The growth was -50.9% (active).

How did the growth turn out when `CC(=O)N1N=C(c2cccc(Nc3ccncc3)c2)CC1c1ccccc1` (stereo unspecified) was run?
The growth was 84.1% (inactive).

`COc1cccc(/C=C2\COc3ccc(-c4ccccc4)cc3C2=O)c1` was tested. Which growth did it give?
Its growth is -32.7% (active).

For `O=C1NC(=S)NC(=O)C1=Cc1cccc(C=C2C(=O)NC(=S)NC2=O)c1`, which growth is on record?
The growth was 99.3% (inactive).

With `Cc1ccc(/C=C/C(=O)c2ccc(N)cc2)c(C)c1` as the compound, how does the growth read?
The growth was -45.3% (active).

`FC(F)(F)Oc1cccc(-c2cc(NCCCCCCNc3cc(-c4cccc(OC(F)(F)F)c4)nc4ccc(N5CCCC5)cc34)c3cc(N4CCCC4)ccc3n2)c1` was tested. Which growth did it give?
The growth was -32.1% (active).

How did the growth turn out when `CS(=O)(=O)c1ccc(-c2cc3c(oc2=O)-c2ccccc2OC3O)cc1` (stereo unspecified) was run?
Its growth is 58.9% (inactive).

How did the growth turn out when `O=C1c2cccnc2C(=O)c2nc3cc(N4CCN(C5CC5)CC4)ccc3nc21` was run?
The growth was 26.2% (inactive).

Which growth does the source give for `CN1CCN(CCCOc2ccc3ncnc(Nc4ccc(Oc5cccc(C(F)(F)F)c5)c(Cl)c4)c3c2)CC1` here?
The growth was -9.94% (active).

With `COc1cc(/C=N/NC(=O)c2ccccc2Nc2cccc(C(F)(F)F)c2)ccc1O` as the compound, how does the growth read?
The growth was -41.6% (active).

With `COc1ccc(/C=C/C(=O)c2ccc(Nc3ncnc4ccccc34)cc2)cc1OC` as the compound, how does the growth read?
The growth was 49.7% (inactive).

With `COc1cc(C2CC(c3cccc(Nc4ccncc4)c3)=NN2c2ccccc2)cc(OC)c1OC` (stereo unspecified) as the compound, how does the growth read?
Its growth is 6.7% (active).

How did the growth turn out when `COc1cccc(CCC(=O)c2cc3c(N)c(C(=O)Nc4cccc(Cl)c4C)sc3nc2C)c1` was run?
Its growth is 8.7% (active).

With `COc1ccc(-c2nc(N/N=C/c3ccco3)nc(N3CCOCC3)c2C#N)cc1` as the compound, how does the growth read?
Its growth is 74.2% (inactive).

How did the growth turn out when `COc1ccc(C(=O)c2cc3c(N)c(C(=O)Nc4cccc5ccccc45)sc3nc2C)cc1` was run?
The growth was 8.02% (active).

`C#CCn1cc(C=C2C(=O)NC(=S)NC2=O)c2cc(Cl)ccc21` was tested. Which growth did it give?
Its growth is 0.645% (active).
